For assay [1], the target named is Myc proto-oncogene protein (Homo sapiens) (UniProt P01106). Nature of the assay: ATG_Myc_CIS: Attagene CIS-FACTORIAL HepG2 Assay for human Myelocytomatosis (Myc) Proto-Oncogene Transcription Factor (AID 2282990). The settings on record: HepG2, Attagene cis-reporter transcription factor activity; actives raise or lower the signal. The essentials: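 Read-out: fluorescent reporter mRNA fragments resolved by capillary electrophoresis after RT-PCR. Human HepG2 liver cells carried transfected cis-element reporter units and were dosed for 24 h. Gain or loss of signal fitted relative to DMSO baseline.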
Sequence of Myc proto-oncogene protein (Homo sapiens) (P01106 whole entry, looked up, the tested form may be a part): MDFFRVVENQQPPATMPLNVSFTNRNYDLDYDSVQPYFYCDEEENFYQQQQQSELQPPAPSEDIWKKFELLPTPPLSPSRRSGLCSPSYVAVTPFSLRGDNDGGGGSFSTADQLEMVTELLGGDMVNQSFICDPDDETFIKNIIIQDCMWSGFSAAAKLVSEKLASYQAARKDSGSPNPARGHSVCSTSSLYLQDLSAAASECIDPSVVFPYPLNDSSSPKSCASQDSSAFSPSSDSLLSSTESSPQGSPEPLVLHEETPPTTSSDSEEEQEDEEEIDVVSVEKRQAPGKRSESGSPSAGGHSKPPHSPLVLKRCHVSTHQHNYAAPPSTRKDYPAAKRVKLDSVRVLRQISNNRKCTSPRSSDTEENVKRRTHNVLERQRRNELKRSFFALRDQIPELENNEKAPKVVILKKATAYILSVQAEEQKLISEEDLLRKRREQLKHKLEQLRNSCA

Assay [2] is described as follows: ATG_NF_kB_CIS: Attagene CIS-FACTORIAL HepG2 Assay for human Nuclear Factor Kappa B (NF-kB) (AID 2282991). To be noted: HepG2 Attagene cis-factorial NF-kB reporter mRNA; actives raise or lower the signal. In short, it runs like this:
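Read-out: reporter transcript levels quantified by RT-PCR plus capillary electrophoresis of 6-FAM-labelled, HpaI-cut fragments. Transfected HepG2 cells, 24 h compound exposure, endogenous NF-kB-driven cis element; gain or loss scored versus DMSO.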

A short description of assay [3]: ATG_NRF2_ARE_CIS: Attagene CIS-FACTORIAL HepG2 Assay for human Nuclear Factor Erythroid 2 Related Factor 2 (NFR2) response to Antioxidant Response Elements (ARE) (AID 2282992). The settings on record: HepG2 Attagene ARE/NRF2 reporter, transcription factor activity; actives raise or lower the signal. The essentials:
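Endogenous transcription factor activity in human liver HepG2 cells is tracked via a cis-element-driven reporter within a multiplexed set. mRNA induction is read by RT-PCR and capillary electrophoresis after 24 h, with DMSO as baseline.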

The nature of assay [4]: ATG_Oct_MLP_CIS: Attagene CIS-FACTORIAL HepG2 Assay for human Octamer-Binding Transcription Factor (Oct) (AID 2282993). To be noted: HepG2 Attagene cis-factorial Oct reporter, mRNA; actives raise or lower the signal. In short, it runs like this: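 Cells of the HepG2 line express promoter-controlled reporter sequences whose mRNA levels, after 24 h treatment, are measured by RT-PCR and capillary electrophoresis. Increases and decreases are scored relative to DMSO.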

Assay [5] can be described thus: BSK_3C_TissueFactor: BioMAP Diversity Plus: 3C Assay for Tissue Factor Biomarker Activity (AID 2282997). The settings on record: BioMAP 3C HUVEC, tissue factor biomarker readout; actives raise or lower the signal. In short, it runs like this: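 Tissue factor on primary human umbilical vein endothelium was read by ELISA 24 h after dosing, gain or loss relative to DMSO. Cytotoxicity ran alongside via SRB (0.1%, TCA-fixed, 560 nm).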

Assay [6] in a line: BSK_3C_uPAR: BioMAP Diversity Plus: 3C Assay for Urokinase-type plasminogen activator receptor (uPAR) Biomarker Activity (AID 2282998). The settings on record: BioMAP 3C HUVEC, uPAR biomarker ELISA; actives raise or lower the signal. In short, it runs like this: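 Endothelial primary cells of human umbilical vein origin received test chemical; 24 h later uPAR was assayed by ELISA. Fitting was bidirectional, DMSO as negative control.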

Assay [7] can be described thus: BSK_3C_VCAM1: BioMAP Diversity Plus: 3C Assay for Vascular cell adhesion molecule 1 (VCAM1) Biomarker Activity (AID 2282999). To be noted: BioMAP 3C HUVEC, VCAM1 ELISA, cytokine-stimulated; actives raise or lower the signal. The essentials: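 HUVEC primary cells, 24 h compound exposure; VCAM-1 by ELISA; gain/loss of signal fitted bidirectionally vs DMSO baseline.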

Assay [8] is described as follows: BSK_4H_Eotaxin3: BioMAP Diversity Plus: 4H Assay for Eotaxin 3 Biomarker Activity (AID 2283000).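 As to outcome: CCL26 protein level quantified by ELISA in parallel with SRB cytotoxicity check.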 The settings on record: primary human endothelial cells (HUVEC); actives raise or lower the signal. In short, it runs like this:
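Human umbilical vein endothelial cells (BSK_4H system) dosed with test chemical; Eotaxin-3 (CCL26) measured by ELISA 24 h after dosing. Bidirectional curve fitting relative to DMSO negative control as baseline.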

Read-out in assay [9]: Intercellular Adhesion Molecule 1 (ICAM1), ICAM1 (gene 3383)
Nature of the assay: BSK_3C_ICAM1: BioMAP Diversity Plus: 3C Assay for Intercellular Adhesion Molecule 1 (ICAM1) Biomarker Activity (AID 2283003). To be noted: primary human endothelial cells (HUVEC); actives raise or lower the signal. The essentials:
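Using DMSO as baseline, bidirectional curve fitting was applied to ICAM-1 ELISA signals from HUVEC in the 3C system, measured 24 h after compound addition.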

The target in assay [10] is human Retinoic Acid Receptor beta (RARb), RARB (gene 5915) (UniProt P10826). Nature of the assay: ATG_RARb_TRANS: Attagene TRANS-FACTORIAL HepG2 Assay for human Retinoic Acid Receptor beta (AID 2283004; active = hit-call score of the fitted dose curve at least 0.9, where 1 is the maximum). The essentials: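 Induction of reporter mRNA from a chimeric RARb-Gal4 construct was measured by RT-PCR, FAM labelling, HpaI digestion and capillary electrophoresis. Measurements followed 24 h compound treatment of transiently transfected human HepG2 liver cells, with DMSO as baseline.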
Sequence of human Retinoic Acid Receptor beta (RARb), RARB (gene 5915) (P10826 whole entry, looked up, the tested form may be a part): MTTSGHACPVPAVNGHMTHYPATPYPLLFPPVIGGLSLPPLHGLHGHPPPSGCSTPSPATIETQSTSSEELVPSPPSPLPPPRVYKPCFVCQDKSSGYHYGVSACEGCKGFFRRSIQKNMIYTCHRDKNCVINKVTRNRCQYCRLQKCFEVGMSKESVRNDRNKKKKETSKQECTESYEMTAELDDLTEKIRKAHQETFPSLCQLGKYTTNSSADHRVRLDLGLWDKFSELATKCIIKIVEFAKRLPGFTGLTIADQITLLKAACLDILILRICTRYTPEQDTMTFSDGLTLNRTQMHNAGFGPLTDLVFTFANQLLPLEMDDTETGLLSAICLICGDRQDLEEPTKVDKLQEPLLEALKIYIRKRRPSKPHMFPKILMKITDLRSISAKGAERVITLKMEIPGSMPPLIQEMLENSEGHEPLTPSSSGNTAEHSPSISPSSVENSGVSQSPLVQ

Assay [11] in a line: BSK_3C_Proliferation: Cell Proliferation Assessment in the BioMAP Diversity Plus: 3C Assay (AID 2283006).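 As to AC50: potency may reflect either rise or fall in cell number versus DMSO.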 To be noted: primary human endothelial cells (HUVEC). The essentials: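 Measured here: sulforhodamine B (0.1%) staining of TCA-fixed sub-confluent umbilical vein endothelial cultures 48 h post-dosing, absorbance 560 nm. DMSO served as negative control and baseline; both signal gain and loss were modelled.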

Assay [12] has as its target Peroxisome proliferator-activated receptor gamma (Homo sapiens) (UniProt P37231). As to the kind of experiment: ATG_PPARg_TRANS: Attagene TRANS-FACTORIAL HepG2 Assay for human Peroxisome Proliferator-activated Receptor-gamma (PPARg) (AID 2283007; active = hit-call score of the fitted dose curve at least 0.9, where 1 is the maximum). The essentials:
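Read-out: reporter mRNA induction, detected by fluorescence after RT-PCR and capillary electrophoresis. Transiently transfected human HepG2 liver cells carrying a chimeric NR-Gal4 construct were dosed for 24 h; activity was fitted upward relative to DMSO.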

The target of assay [13] is human RAR-related Orphan Receptor gamma (RORg), RORC (gene 6097) (UniProt P51449). As to the kind of experiment: ATG_RORg_TRANS: Attagene TRANS-FACTORIAL HepG2 Assay for human RAR-related Orphan Receptor gamma (RORg) (AID 2283011; active = hit-call score of the fitted dose curve at least 0.9, where 1 is the maximum). In short, it runs like this:
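Reporter transcripts from a transfected RORg-GAL4 chimera in HepG2 cells were quantified 24 h after dosing by RT-PCR, 6-FAM labelling, HpaI digestion and capillary electrophoresis; increases over DMSO baseline were fitted.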

Assay [14] deals with Nuclear receptor subfamily 1 group I member 2 (Homo sapiens) (UniProt O75469). As to the kind of experiment: ATG_PXR_TRANS: Attagene TRANS-FACTORIAL HepG2 Assay for human Pregnane X Receptor (PXR) (AID 2283008; active = hit-call score of the fitted dose curve at least 0.9, where 1 is the maximum). In short, it runs like this: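 HepG2 transfected (FuGene 6) with GAL4-UAS reporter units + PXR-Gal4 chimera; dosed 24 h. Total RNA → oligo(dT) RT → PCR → 6-FAM primer extension → HpaI cut → CE. Gain-of-signal vs DMSO.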
Sequence of Nuclear receptor subfamily 1 group I member 2 (Homo sapiens) (O75469 whole entry, looked up, the tested form may be a part): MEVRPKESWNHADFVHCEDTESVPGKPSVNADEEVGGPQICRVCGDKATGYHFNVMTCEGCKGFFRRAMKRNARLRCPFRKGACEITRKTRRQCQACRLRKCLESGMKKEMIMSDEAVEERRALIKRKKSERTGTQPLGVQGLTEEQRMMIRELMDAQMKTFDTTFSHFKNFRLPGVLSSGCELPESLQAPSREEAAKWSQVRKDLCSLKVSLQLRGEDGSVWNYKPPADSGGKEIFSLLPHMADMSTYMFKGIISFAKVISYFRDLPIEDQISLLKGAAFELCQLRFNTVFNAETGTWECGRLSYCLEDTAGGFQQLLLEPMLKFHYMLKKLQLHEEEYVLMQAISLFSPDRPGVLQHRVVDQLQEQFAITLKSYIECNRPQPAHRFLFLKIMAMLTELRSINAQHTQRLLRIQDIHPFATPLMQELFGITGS

Assay [15] deals with human RAR-related Orphan Receptor beta (RORb), RORB (gene 6096) (UniProt Q92753). As to the kind of experiment: ATG_RORb_TRANS: Attagene TRANS-FACTORIAL HepG2 Assay for human RAR-related Orphan Receptor beta (RORb) (AID 2283010; active = hit-call score of the fitted dose curve at least 0.9, where 1 is the maximum). In short, it runs like this: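 Multiplexed transcription-factor reporter assay: HepG2 cells transiently carrying NR-Gal4/GAL4-UAS constructs, 24 h treatment, mRNA quantified by RT-PCR plus capillary electrophoresis fluorescence; activity scored as induction over DMSO.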
Sequence of human RAR-related Orphan Receptor beta (RORb), RORB (gene 6096) (Q92753 whole entry, looked up, the tested form may be a part): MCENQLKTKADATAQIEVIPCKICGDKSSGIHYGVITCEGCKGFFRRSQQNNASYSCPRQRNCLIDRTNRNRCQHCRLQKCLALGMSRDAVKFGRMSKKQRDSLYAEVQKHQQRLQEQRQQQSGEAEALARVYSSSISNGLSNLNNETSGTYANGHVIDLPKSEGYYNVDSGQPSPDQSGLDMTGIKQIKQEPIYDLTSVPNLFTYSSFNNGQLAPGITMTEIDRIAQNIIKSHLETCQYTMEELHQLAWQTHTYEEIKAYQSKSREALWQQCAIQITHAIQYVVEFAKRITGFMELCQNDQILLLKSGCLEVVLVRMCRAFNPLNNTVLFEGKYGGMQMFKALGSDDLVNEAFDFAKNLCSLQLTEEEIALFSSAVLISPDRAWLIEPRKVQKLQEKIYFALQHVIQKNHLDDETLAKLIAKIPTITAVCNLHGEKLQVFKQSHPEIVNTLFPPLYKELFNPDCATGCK

The target in assay [16] is human Retinoic Acid Receptor gamma (RARg), RARG (gene 5916) (UniProt P13631). Nature of the assay: ATG_RARg_TRANS: Attagene TRANS-FACTORIAL HepG2 Assay for human Retinoic Acid Receptor gamma (RARg) (AID 2283009; active = hit-call score of the fitted dose curve at least 0.9, where 1 is the maximum). In short, it runs like this:
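Gain-of-signal relative to DMSO is reported from fluorescent capillary electrophoresis of RT-PCR reporter products. These came from HepG2 cells expressing transfected RARg-GAL4 chimeras with UAS reporters, harvested 24 h after dosing.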

Assay [17] concerns the target human Peroxisome Proliferator-activated Receptor alpha (PPARa), PPARA (gene 5465) (UniProt Q07869). Nature of the assay: ATG_PPARa_TRANS: Attagene TRANS-FACTORIAL HepG2 Assay for human Peroxisome Proliferator-activated Receptor alpha (PPARa) (AID 2283001; active = hit-call score of the fitted dose curve at least 0.9, where 1 is the maximum). In short, it runs like this:
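Transient HepG2 transfection, GAL4-UAS reporters, NR-Gal4 chimeras; 24 h compound exposure. Readout: reporter transcripts by RT-PCR, 6-FAM primer extension, HpaI digest, capillary electrophoresis. Positive direction vs DMSO baseline.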

Assay [18] has as its target human Peroxisome Proliferator-activated Receptor delta (PPARd), PPARD (gene 5467) (UniProt Q03181). Nature of the assay: ATG_PPARd_TRANS: Attagene TRANS-FACTORIAL HepG2 Assay for human Peroxisome Proliferator-activated Receptor delta (PPARd) (AID 2283002; active = hit-call score of the fitted dose curve at least 0.9, where 1 is the maximum). In short, it runs like this:
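Read-out: reporter mRNA induction, quantified by fluorescent RT-PCR products resolved by capillary electrophoresis. Human HepG2 liver cells carried transiently transfected Gal4-UAS reporter constructs with chimeric NR-Gal4 fusions. Cells were dosed for 24 h; DMSO served as baseline.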

Assay [19] has as its target Retinoic acid receptor alpha (Homo sapiens) (UniProt P10276). Nature of the assay: ATG_RARa_TRANS: Attagene TRANS-FACTORIAL HepG2 Assay for human Retinoic Acid Receptor alpha (RARa) (AID 2283005; active = hit-call score of the fitted dose curve at least 0.9, where 1 is the maximum). In short, it runs like this: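 HepG2 transiently transfected with multiplex GAL4-UAS reporter units including a human RARa–GAL4 chimera; 24 h compound exposure. Reporter mRNA quantified by RT-PCR, 6-FAM labeling and capillary electrophoresis; gain of signal versus DMSO.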

Inconclusive results are not listed. More than one record can exist for a structure, and the calls need not agree. Active and inactive are the calls of the source. The calls were made as follows, unless noted: active = hit-call score of the fitted dose curve at least 0.9, where 1 is the maximum; inactive = score below 0.9.

Sequence of human RAR-related Orphan Receptor gamma (RORg), RORC (gene 6097) (P51449 whole entry, looked up, the tested form may be a part): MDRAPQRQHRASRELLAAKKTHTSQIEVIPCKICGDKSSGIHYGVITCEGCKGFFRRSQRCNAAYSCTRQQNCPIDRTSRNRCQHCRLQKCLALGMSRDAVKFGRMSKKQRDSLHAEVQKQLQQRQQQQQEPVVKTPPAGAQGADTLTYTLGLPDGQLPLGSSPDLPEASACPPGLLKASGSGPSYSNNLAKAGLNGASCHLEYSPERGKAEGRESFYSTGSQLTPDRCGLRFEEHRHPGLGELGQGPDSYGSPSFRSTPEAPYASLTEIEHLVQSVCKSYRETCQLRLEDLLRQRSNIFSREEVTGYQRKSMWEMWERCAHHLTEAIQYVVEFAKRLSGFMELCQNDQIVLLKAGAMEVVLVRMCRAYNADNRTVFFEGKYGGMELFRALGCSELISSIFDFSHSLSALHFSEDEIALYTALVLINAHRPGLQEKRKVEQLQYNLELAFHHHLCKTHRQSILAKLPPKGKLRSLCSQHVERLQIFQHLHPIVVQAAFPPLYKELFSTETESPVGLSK
Sequence of human Peroxisome Proliferator-activated Receptor delta (PPARd), PPARD (gene 5467) (Q03181 whole entry, looked up, the tested form may be a part): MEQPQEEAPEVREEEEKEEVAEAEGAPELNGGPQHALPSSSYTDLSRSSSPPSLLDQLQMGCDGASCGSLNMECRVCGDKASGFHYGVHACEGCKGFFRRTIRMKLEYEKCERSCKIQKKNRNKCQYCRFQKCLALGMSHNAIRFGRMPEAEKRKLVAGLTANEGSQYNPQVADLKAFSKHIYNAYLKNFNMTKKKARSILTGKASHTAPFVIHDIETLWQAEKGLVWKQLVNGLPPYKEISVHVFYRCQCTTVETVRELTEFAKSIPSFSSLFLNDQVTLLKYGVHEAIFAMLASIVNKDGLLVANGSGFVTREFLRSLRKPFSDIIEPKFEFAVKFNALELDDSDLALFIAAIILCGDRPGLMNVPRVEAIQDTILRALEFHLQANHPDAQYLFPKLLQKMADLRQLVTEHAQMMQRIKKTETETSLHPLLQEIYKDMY
Sequence of Peroxisome proliferator-activated receptor gamma (Homo sapiens) (P37231 whole entry, looked up, the tested form may be a part): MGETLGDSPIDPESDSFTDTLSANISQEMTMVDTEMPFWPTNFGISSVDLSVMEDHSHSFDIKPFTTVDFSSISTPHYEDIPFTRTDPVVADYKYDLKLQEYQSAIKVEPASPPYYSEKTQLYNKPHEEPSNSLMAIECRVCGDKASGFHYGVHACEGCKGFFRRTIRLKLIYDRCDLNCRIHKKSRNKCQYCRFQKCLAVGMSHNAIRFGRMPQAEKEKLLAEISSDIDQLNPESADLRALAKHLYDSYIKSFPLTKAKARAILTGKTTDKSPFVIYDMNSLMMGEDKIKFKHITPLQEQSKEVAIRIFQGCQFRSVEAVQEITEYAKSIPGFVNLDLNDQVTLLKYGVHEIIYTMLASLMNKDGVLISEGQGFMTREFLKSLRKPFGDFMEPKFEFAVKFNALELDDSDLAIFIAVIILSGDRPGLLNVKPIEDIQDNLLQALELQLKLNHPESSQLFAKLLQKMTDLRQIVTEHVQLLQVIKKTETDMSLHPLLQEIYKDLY
Sequence of human Peroxisome Proliferator-activated Receptor alpha (PPARa), PPARA (gene 5465) (Q07869 whole entry, looked up, the tested form may be a part): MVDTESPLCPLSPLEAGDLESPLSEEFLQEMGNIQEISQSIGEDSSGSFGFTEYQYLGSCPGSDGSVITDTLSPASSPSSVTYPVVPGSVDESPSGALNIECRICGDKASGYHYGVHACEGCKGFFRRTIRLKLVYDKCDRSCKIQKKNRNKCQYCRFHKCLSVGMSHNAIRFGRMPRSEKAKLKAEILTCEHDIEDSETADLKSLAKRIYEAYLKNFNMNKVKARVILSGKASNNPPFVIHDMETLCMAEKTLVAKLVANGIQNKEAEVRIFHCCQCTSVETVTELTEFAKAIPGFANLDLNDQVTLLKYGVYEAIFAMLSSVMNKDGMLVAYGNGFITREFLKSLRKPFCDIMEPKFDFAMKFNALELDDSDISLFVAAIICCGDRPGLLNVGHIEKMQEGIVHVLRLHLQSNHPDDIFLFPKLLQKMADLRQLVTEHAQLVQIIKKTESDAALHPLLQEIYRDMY
Sequence of human Retinoic Acid Receptor gamma (RARg), RARG (gene 5916) (P13631 whole entry, looked up, the tested form may be a part): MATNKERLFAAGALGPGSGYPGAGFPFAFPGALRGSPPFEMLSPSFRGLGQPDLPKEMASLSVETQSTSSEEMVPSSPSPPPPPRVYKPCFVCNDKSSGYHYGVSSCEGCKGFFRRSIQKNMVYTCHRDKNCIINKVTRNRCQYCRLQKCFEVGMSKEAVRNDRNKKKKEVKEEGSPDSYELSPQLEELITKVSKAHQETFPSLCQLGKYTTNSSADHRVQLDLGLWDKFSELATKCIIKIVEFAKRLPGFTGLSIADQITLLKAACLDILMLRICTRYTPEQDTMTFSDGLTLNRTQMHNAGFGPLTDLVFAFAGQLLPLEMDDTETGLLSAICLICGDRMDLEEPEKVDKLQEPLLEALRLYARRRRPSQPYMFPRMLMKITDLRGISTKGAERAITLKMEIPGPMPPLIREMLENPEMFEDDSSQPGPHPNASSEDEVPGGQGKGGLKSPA
Sequence of Retinoic acid receptor alpha (Homo sapiens) (P10276 whole entry, looked up, the tested form may be a part): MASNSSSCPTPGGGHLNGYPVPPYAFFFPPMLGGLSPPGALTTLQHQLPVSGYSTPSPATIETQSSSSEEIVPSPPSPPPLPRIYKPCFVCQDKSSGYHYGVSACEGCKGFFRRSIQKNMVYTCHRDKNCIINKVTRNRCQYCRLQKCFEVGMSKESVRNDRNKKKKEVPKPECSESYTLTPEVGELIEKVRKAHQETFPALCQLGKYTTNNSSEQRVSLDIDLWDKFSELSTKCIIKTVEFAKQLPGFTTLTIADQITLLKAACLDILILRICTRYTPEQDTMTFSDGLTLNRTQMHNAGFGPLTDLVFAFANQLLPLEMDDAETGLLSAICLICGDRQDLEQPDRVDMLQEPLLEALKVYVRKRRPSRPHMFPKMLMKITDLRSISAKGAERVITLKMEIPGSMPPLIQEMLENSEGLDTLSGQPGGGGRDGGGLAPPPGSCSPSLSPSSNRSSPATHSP

In the case of `CC(=O)OC1CC(C)OC(C)O1` (stereo not drawn), the call in assay [1], in assay [2], in assay [4], in [5], in [6] and in [7] was inactive. Also, the outcome in [8], in assay [9], in assay [10], in assay [11], in assay [12] and in assay [13] was inactive. The AC50 in [3] is 68.9 µM (active).

With `Cc1ccc(C(C)(C)C)c(O)c1`, the AC50 in assay [1] was 100 µM (active); in assay [2], 164 µM (active); in assay [3] it was 65.3 µM (active); in [4], 144 µM (active); in assay [5], 27.6 µM (active); in [6], 32.6 µM (active). Further, the AC50 in assay [7] is 34.6 µM (active); in [9] it was 31.1 µM (active); in assay [14], 47.2 µM (active). Further, the outcome in [8], in assay [11] and in assay [12] was inactive.

Turning to `CCCCC(CC)COP(=O)(OCC(CC)CCCC)OCC(CC)CCCC` (stereo not drawn), the compound was classed as inactive in assay [1], in assay [2], in [3], in assay [4], in assay [5] and in assay [9]. In assay [15], the compound was classed as inactive. In addition, the half-maximal activity concentration (AC50) is 12.5 µM (active) in assay [6]; 20 µM (active) in [7]; 20 µM (active) in [8]; 20.6 µM (active) in assay [11]; 0.227 µM (active) in [14].

Take `CCCC(=O)O`: the outcome in assay [1], in assay [2], in assay [3], in assay [4], in assay [5] and in [6] was inactive. For the same compound, the outcome in assay [7], in assay [8], in [9], in [11], in assay [14] and in [16] was inactive. Moreover, the result in assay [13] was inactive.

Turning to `Cn1cnc2c1c(=O)[nH]c(=O)n2C`, the outcome in assay [1], in [2], in assay [3], in assay [4], in [5] and in assay [6] was inactive. In addition, the result in assay [7], in assay [8], in assay [9], in assay [11], in [12] and in assay [14] was inactive. In addition, the outcome in assay [16] and in [13] was inactive.

As to `CCCCC(CC)COC(=O)CCCCCCCC(=O)OCC(CC)CCCC` (stereo not drawn), the compound was called inactive in assay [1], in [2], in assay [3], in assay [4], in assay [5] and in assay [6]. Also, the result in assay [7], in assay [8], in assay [17], in assay [9], in assay [11] and in assay [14] was inactive.

Take `CCN(CC)CCOc1ccc(C(=C(Cl)c2ccccc2)c2ccccc2)cc1`: the result in assay [1], in assay [2], in [4], in assay [17], in assay [18] and in assay [10] was inactive. Moreover, the compound was called inactive in [19], in assay [12], in assay [16] and in assay [13]. The AC50 in [4] is 7.1 µM (active); in assay [5], 13.5 µM (active); in assay [6], 6.51 µM (active); in assay [7], 13.8 µM (active); in assay [8], 12.4 µM (active); in assay [9], 13.7 µM (active). In assay [11], the AC50 was 2.92 µM (active).

Source of the values: PubChem BioAssay (EPA / NIEHS).
